In the library only some 19% were active in any assay of this set; here they are far more common.
uPA surface inh: inhibitors of cell surface uPA generation; Potency, µM (highest dose often 38.3 µM), hits mostly inhibitors; 0.31% of 330,000 active; cell surface uPA generation assay, qHTS; active = well fitted inhibition curve with a large enough effect; inconclusive = small, poorly fitted or top-dose-only effect; inactive = no such curve, though single readings can be large or run the other way; tested in mouse RAW 264.7 cells; note: nearly all actives have a fitted effect of over 55% in size
DT40 TDP1 CPT: DT40-hTDP1 cell growth loss with CPT | chicken DT40 Tdp1-/-;hTDP1 cells + 20 nM CPT, ATP luminescence, 48 h | Potency, µM (top dose mostly 46.2 µM), usual class: inhibitors | 12% of 420,000 active | AID 686979; note: nearly all actives have a fitted effect of over 55% in size
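Chicken DT40 Tdp1-/- cells stably complemented with human TDP1 were seeded at 400 cells/well in medium containing 20 nM camptothecin, exposed to pin-transferred compounds, and grown at 37 °C for at least 48 hr. Viability was read as ATP luminescence.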
TDP1 cell noCPT: qHTS for Inhibitors of human tyrosyl-DNA phosphodiesterase 1 (TDP1): qHTS in cells in absence of CPT; 15% of 420,000 active; Potency, µM (top dose mostly 46.2 µM), hits mostly inhibitors; AID 686978, 2013; DT40 Tdp1-/- hTDP1 cells, no CPT, ATP luminescence, 48 h; note: nearly all actives have a fitted effect of over 55% in size
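Growth of hTDP1-complemented DT40 Tdp1-knockout cells is measured by ATP luminescence after at least 48 hr compound exposure at 37 °C, with DMSO substituting for the 20 nM CPT used in the parallel screen.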
HT1080NT lethal: kills 2HG-producing HT-1080-NT fibrosarcoma cells; Potency, µM (highest dose often 46.1 µM), actives largely listed as cytotoxic; AID 686970; 1.6% of 360,000 active; HT-1080-NT fibrosarcoma viability, CellTiter-Glo ATP luminescence, 48 h;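 note: NT is the 2HG producing partner of a matched IDH1 knockdown line; nearly all actives have a fitted effect of over 55% in size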
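Luminescent CellTiter-Glo readout after 48 hours of compound exposure at 37 degrees C defined viability of HT-1080-NT cells. Activity was normalized to DMSO wells and cell-free media wells; concentration-response curves were fitted and assigned curve classes.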
IL-1B inflam inh: inhibitors of inflammasome signaling (IL-1 beta secretion). THP-1 LPS/ATP IL-1B secretion, AlphaLISA, 16 h; hits give low values. activity change, % at 57.5 µM. 4.7% of 360,000 active; in the data active = activity change below about -50%; inconclusive = mostly about -30% to -49%
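THP-1 cells pretreated 1 hr with compounds (up to 57.5 uM final), then stimulated with LPS (250 ng/mL final) plus ATP (1.25 mM final); secreted IL-1B measured by AlphaLISA after 16 hr, decreased signal indicating inhibition.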
HT1080 IDH1KD tx: toxicity to HT-1080 IDH1 knockdown cells (counter line); Potency, µM (titrated, usually from 46.1 µM), hits mostly cytotoxic; HT-1080 IDH1 knockdown viability, ATP luminescence, 48 h; 2% of 360,000 active
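Cytotoxicity counter-line: IDH1KD HT-1080, 48 h, CellTiter-Glo. Curves classed by r2, magnitude and activity.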
A number is an active result; 0 = inactive; ? = inconclusive; - = no result shown. Unless noted, calls come from the whole dose curve; as a rule, active = well fitted curve in the direction sought with a large enough effect; inconclusive = small, poorly fitted or top-dose-only effect, or another doubt; inactive = no such curve, though single readings can be large; an effect the other way counts as inactive or inconclusive.

SMILES	uPA surface inh	DT40 TDP1 CPT	TDP1 cell noCPT	HT1080NT lethal	IL-1B inflam inh	HT1080 IDH1KD tx
O=C(Nc1ccccc1F)c1ccc([N+](=O)[O-])s1	-	20.6µM	20.6µM	?	-68.3	?
CCCCNC(=O)c1sc(=S)n2c1[nH]c(=O)c1ccccc12	0	0	?	0	0	0
CC1(C)S[C@@H]2[C@H](NC(=O)C(c3ccccc3)S(=O)(=O)O)C(=O)N2[C@H]1C(=O)O (stereo partly drawn)	-	0	0	-	-	-
Cc1cc(C)cc(OCC(=O)NNC(=O)c2ccccn2)c1	?	9.2µM	6.5µM	?	0	0
O=C(/C=C/c1ccco1)c1ccc(NC(=O)C23CC4CC(CC(C4)C2)C3)cc1	0	21µM	15µM	0	0	0
CN(C)CCNc1ccc(-c2nn(C)c(=O)c3ccccc23)cc1[N+](=O)[O-]	0	?	23µM	0	0	0
CC(C)(O)C#Cc1ccc(N2C(c3ccsc3)=Cc3ccc(F)cc3C2c2c[nH]c3ccccc23)cc1 (stereo not drawn)	-	?	18.4µM	0	0	0
CCCc1ccc(C(O)c2ncc(-c3ccccc3F)[nH]2)cc1 (stereo not drawn)	-	18µM	?	0	0	?
O=C(NNc1nc2c(F)cc(F)cc2s1)C1=COCCO1	0	0	0	0	0	0
Cc1ccc(NC(=O)C2CCCN(c3cnccn3)C2)cc1Cl (stereo not drawn)	-	?	23µM	-	-	-
C=CCNC(=O)/C(=C/c1cccc([N+](=O)[O-])c1)NC(=O)c1ccco1	0	0	0	0	0	0
O=C(Nc1ccc(Br)cc1F)c1cccnc1	?	?	0	0	0	0
COC(=O)c1ccc(OCC2NCCc3cc(OC)c(OC)cc32)cc1 (stereo not drawn)	0	?	?	0	0	0
CC(C)OCCCNC(=O)COCC(=O)Nc1ccc(OCCc2ccccc2)cc1	0	18µM	13µM	?	0	0
COc1ccc(-c2noc(C3CCCN(C(=O)c4ccc(F)cc4)C3)n2)cc1 (stereo not drawn)	0	?	?	0	?	?
O=C(Nc1cc(S(=O)(=O)N2CCOCC2)ccc1O)c1ccc(NS(=O)(=O)c2ccc(Cl)s2)cc1	0	0	0	0	0	0
Cc1onc(-c2c(Cl)cccc2Cl)c1C(=O)NCCc1ccc(S(N)(=O)=O)cc1	0	0	0	0	0	0
COCCCNc1nc(CC(C)C)nc2c1nnn2Cc1ccccc1	0	0	?	0	0	0
Cn1c(=NC(=O)CCS(=O)(=O)c2ccccc2)sc2cc(F)ccc21	0	?	?	0	0	0
CC(C)Cc1ccc(-c2cc3nc(NCCCn4ccnc4)ccn3n2)cc1	-	?	?	16µM	0	?
O=S(=O)(c1cnc(Cl)c(Br)c1)N1CCCCCC1	0	0	0	0	-104	0
CSc1sc(C(=O)NCC2CC2)cc1S(=O)(=O)C(C)C	0	0	?	0	0	0
CC(C)CNC(=O)C1(C)CCN1C(=O)c1ccc(C(C)(C)C)cc1 (stereo not drawn)	-	10µM	8.2µM	0	0	0
CCOC(=O)CSc1nc2cc(OC)ccc2cc1C#N	0	16.4µM	23.1µM	0	0	0
COc1ccc(-c2ccc(SCC(=O)c3cccs3)nn2)cc1OC	0	?	16µM	0	0	0
SMILES	uPA surface inh	DT40 TDP1 CPT	TDP1 cell noCPT	HT1080NT lethal	IL-1B inflam inh	HT1080 IDH1KD tx
CC(C)Oc1ccc(CCN=C(N)N=C(N)N)cc1Cl	0	10µM	12µM	0	0	23µM
Cc1ccc(C(=O)NCC(=O)OCc2nc3ccsc3c(=O)[nH]2)cc1C	-	0	0	0	0	0
Cc1cc(C)cc(NC(=O)c2cccc(NC(=O)c3ccco3)c2)c1	0	?	29µM	0	0	0
Cc1ccc(OCCn2c(C3CC(=O)N(Cc4ccc(F)cc4)C3)nc3ccccc32)c(C)c1 (stereo not drawn)	-	26µM	21µM	-	-	-
Clc1ccccc1-c1cccc2nccn12	-	?	?	0	0	0
O=C(Cn1c(=O)n(Cc2ccco2)c(=O)c2sc3ccccc3c21)Nc1ccc(F)cc1F	-	?	10µM	-	-	-
CC1(C(=O)NS(=O)(=O)c2cccc(OC(F)F)c2)CCN1C(=O)c1ccco1 (stereo not drawn)	-	0	0	0	0	0
O=C(CCCN1C(=O)/C(=C/c2cccs2)SC1=S)Nc1cccc(C(=O)O)c1	0	0	0	0	0	0
COCC(=O)N/N=C(\C)CC(=O)NCc1ccco1	0	0	0	0	0	0
COc1ccc(NC(=O)c2cc(C3CCCCN3S(=O)(=O)c3ccccc3)on2)c(C)c1 (stereo not drawn)	-	?	8.2µM	0	0	0
Cc1ccc(C(=O)n2nc(C#N)c(C#N)c2N)cc1	0	0	0	0	0	0
Cc1ccc2nc(-c3ccc(N4C(=O)CC(N5CCN(CCO)CC5)C4=O)cc3)sc2c1 (stereo not drawn)	0	?	15µM	0	?	0
COCCNc1nc(-c2cc(F)ccc2C)c2sc(-c3ccccc3)cc2n1	-	26µM	15µM	0	-82	0
O=C(NCCC(F)(F)F)C1Cc2c(-c3cccc(F)c3)ccnc2O1 (stereo not drawn)	-	0	0	0	0	0
COc1cc(=O)n2c(c1C(=O)NC(C)c1ccco1)CCN(C(=O)c1cccc(C)c1C)CC2 (stereo not drawn)	-	0.16µM	0	-	-	-
CSCCCN1CCCC(CO)(Cc2ccc(F)cc2)C1 (stereo not drawn)	0	0	0	0	0	0
CC(C)CC1OC(C(C)C)Cc2[nH]c(=S)[nH]c(=O)c21 (stereo not drawn)	-	?	?	0	0	0
CC(Nc1c([N+](=O)[O-])c(=O)oc2ccccc12)C(Cl)c1ccccc1 (stereo not drawn)	0	?	23µM	?	-67	?
Nc1c(Cl)cc2c(c1Oc1ccccc1)C(=O)c1ccccc1C2=O	0	0	0	0	-70.8	0
COc1ccc(CN(C)C(=O)COC(=O)c2cnc(Cl)c(Cl)c2)cc1	0	0	0	0	-99	0
COC(=O)c1cccc(C23CC4(C2)[C@H](CN(Cc2ccc(-c5ccccc5)cc2)[C@@H]4c2ccccc2)C3c2ccccc2)c1 (stereo partly drawn)	0	0	?	0	0	0
Cc1ccsc1C(=O)NNC(=O)c1ccncc1	0	0	0	0	0	0
O=C(NCc1cccc(Cl)c1)C1Cc2c(-c3ccccc3)ccnc2O1 (stereo not drawn)	-	29.1µM	16.4µM	0	0	0
COc1ccc(C(=O)NCC(c2cccnc2)N2CCc3ccccc3C2)cc1OC (stereo not drawn)	-	16µM	?	-	-	-
O=C(Nc1ccccc1)c1nc[nH]c1C(=O)Nc1ccccc1F	-	?	11.6µM	0	0	0
CCN1C(=O)C(=O)N(CC(=O)NC(C)CCc2ccccc2)C1=O (stereo not drawn)	0	0	0	0	0	0

Source: PubChem
